Source: PubChem
Most compounds without a hit are left out; they make up all but 3.7% or so of the library.
BoNT A protease: BoNT A light chain protease inhibition | multiplex microsphere protease substrate cleavage, flow cytometry | inhibition, % at 10 µM | 360,000 tested, 0.17% active; further: plate controls were buffer without enzyme for full effect and enzyme alone for no effect
Anthrax LF prot: anthrax lethal factor protease inhibition | inhibition, % at 10 µM | P15917 | 360,000 tested, 0.12% active | multiplex microsphere protease cleavage assay, LF; further: plate controls were buffer without enzyme for full effect and enzyme alone for no effect
MazF activator: MazEF (E. coli) toxin RNase activation | P0AE70 | FAM/BHQ RNA-DNA oligo cleavage fluorescence, 5 h | activation, % at 20 µM | 350,000 tested, 0.32% active | AID 504720; in the data active means activation above about 50%
Bead autofluor: compound fluorescence in toxin protease inhibitor counterscreen. 360,000 tested, 3.1% active. fluorescence intensity (concentration not given with the values). AID 624483. compound autofluorescence counterscreen, microsphere flow cytometry; active compounds read high; in the data active means fluorescence intensity above about 16000; inconclusive means no clear call, values can overlap the other calls
BoNT-F LC inh: blocks Botulinum neurotoxin F light chain protease; inhibition, % at 10 µM; Multiplex microsphere protease cleavage assay, flow cytometry; AID 588497; 360,000 tested, 0.22% active; in the data active means inhibition above about 35%, passing the limit was not always enough; inconclusive means no clear call, values can overlap the other calls; further: plate controls were buffer without enzyme for full effect and enzyme alone for no effect
* = called active by the depositor; ? = inconclusive; / = not tested or not shown; + = active, no number. Unless noted, no stated cut-off is given here; in the data, active means inhibition above about 30%; inconclusive means no clear call, values can overlap the other calls; inactive means below that.

SMILES	BoNT A protease	Anthrax LF prot	MazF activator	Bead autofluor	BoNT-F LC inh
Cc1cc(OC(=O)CCCNC(=O)OC(C)(C)C)c2c3c(c(=O)oc2c1)CCC3	-0.4	-1.8	0.2	9254	-1.2
Clc1ccc(-c2nnc3sc(-c4ccc(Br)o4)nn23)cc1	-0.4	-1.3	+	2967	-11.4
Cc1cc(C)nc(Nc2n[nH]c(COc3ccc4ccccc4c3)n2)n1	1.1	-0.9	35.4	22079*	-1.4
O=C(c1ccccc1Br)N1CCCC(c2nc(-c3cccs3)no2)C1 (centres undefined)	0.6	1.6	2.4	4535	-0.2
CC(C)C(=O)Nc1ccc(NC(=S)NC(=O)c2ccc([N+](=O)[O-])cc2)cc1	-1.9	-2.4	-11.8	23025*	-3.9
CC1CCN(CC(=O)N2c3ccccc3CCc3ccccc32)CC1	-0.6	-5.8	4.3	16766*	-1.4
CS(=O)(=O)NC1CCN(Cc2ccccc2)CC1	?	0.9	1.4	22396*	-4.8
S=C(Nc1cccc(Cl)c1Cl)Nn1cnnc1	-1.3	-1.5	8.8	2080	-13.0
Cc1ccc(N2CN(CCc3ccccc3)CNC2=S)cc1	-3.5	1.2	-2.0	3988	-2.5
CN(C)CCn1nnc2c(=O)oc3ccccc3c21	-1.0	-1.4	4.8	2203	-5.5
Clc1nc(-c2ccccc2)cc(-c2ccc(Br)cc2)n1	-1.1	-2.1	-4.5	23930*	-2.6
COc1ccc(S(=O)(=O)NCCC(C)C)cc1C	0.8	-1.2	6.6	23019*	-0.4
CS(=O)(=O)N(Cc1ccc(C(=O)NCCSCc2ccco2)cc1)c1ccccc1	1.2	-9.1	5.0	21841*	1.5
CCOC(=O)C1CCCN(c2c(NCCCN(CC)c3ccccc3)c(=O)c2=O)C1 (centres undefined)	-0.5	1.6	3.8	24139*	-6.2
Cc1[nH]c2ccccc2c1/C=C(\C#N)C(=O)NC(C)c1ccccc1 (centres undefined)	3.0	-6.0	-0.5	22234*	2.8
COCc1cccc(-c2csc(C(C)(NC(C)=O)c3ccc(OC)cc3)n2)c1 (centres undefined)	-0.1	-6.1	/	3554	-1.1
C[C@H](CO)N1C[C@H](C)[C@H](CN(C)S(=O)(=O)c2cccc(F)c2)Oc2ncc(-c3cccc(C(=O)N(C)C)c3)cc2C1=O	-0.6	-3.4	3.6	3703	-7.4
O=C(COC(=O)CCc1ccccc1)Nc1ncc(Cl)cc1Cl	-1.3	-0.7	0.8	16931*	-1.2
COc1ccc(-c2noc(C3CCCN(S(=O)(=O)c4cccc(Cl)c4)C3)n2)cc1OC (centres undefined)	-0.4	-3.6	-9.2	23625*	-1.7
CC(C)Cn1cc(C(=O)NCCCN2CCC(C)CC2)c2c3ccccc3n(C)c2c1=O	0.2	-2.0	-13.1	5431	-5.4
CC1CC(=O)c2cnc(Nc3cccc(C(F)(F)F)c3)nc2C1 (centres undefined)	0.0	-0.9	-0.2	2888	-7.3
O=C(NCc1ccccc1)C1(c2ccccc2)CCN(S(=O)(=O)c2ccccc2)CC1	-1.3	-1.9	3.2	16987*	-1.9
Cc1ccccc1OC(C)C(=O)Nc1ccc2c(c1)OCCO2 (centres undefined)	0.1	2.2	-1.9	6331	0.3
CCOC(=O)Nc1cccc(OCC(=O)Nc2ccccc2OCC)c1	-0.6	-2.6	2.2	22734*	-1.7
Cc1c(N=Cc2cc3c(cc2[N+](=O)[O-])OCO3)cccc1[N+](=O)[O-]	-0.8	-9.2	-3.5	6251	-6.6
SMILES	BoNT A protease	Anthrax LF prot	MazF activator	Bead autofluor	BoNT-F LC inh
C/C(CC1CC(COCCC(C)C)OC1=O)=N\NC(N)=S (centres undefined)	0.9	-1.5	2.3	20283*	1.3
O=C(c1cccc(Cl)c1Cl)N1CCN(c2ccccn2)CC1	?	-1.8	-0.9	16331*	-0.6
CN(C(=O)COC(=O)COc1ccccc1F)C1CCS(=O)(=O)C1 (centres undefined)	-3.7	-12.0	7.2	5902	38.4*
CCOC(=O)[C@]12CCCC=C1N(Cc1ccco1)C(=O)[C@H](CC(=O)N1CCC(c3ccccc3)CC1)C2	-0.4	-5.5	/	6132	-2.2
COc1ccc(CC(=O)NC(C)c2ccc3ccccc3c2)cc1 (centres undefined)	-3.6	-15.9	-2.2	3383	-22.5
O=C(c1cccn2c(=O)c3cc(Br)ccc3nc12)N1CCN(c2ccccn2)CC1	7.1	0.8	-1.9	18386*	11.2
O=C1c2ccccc2NC(c2ccc(O)cc2)N1c1ccccc1 (centres undefined)	-3.8	4.0	2.5	3863	-5.2
Cc1nnc(NC(=O)C2CCCC2)s1	1.2	0.5	6.3	5972	-2.1
Cc1c(C)c2ccc(OCC(=O)Nc3ccccn3)c(C)c2oc1=O	/	/	-0.8	/	/
Cc1ccccc1N1C(=O)CC(=O)NC1=O	-7.3	0.6	5.2	21951*	-7.8
CC(C)C(=O)Nc1cccc(C(=O)Nc2ccc(S(=O)(=O)N3CCOCC3)cc2)c1	-1.0	-2.8	160.4*	4000	4.0
CCCN(C(=O)COC(=O)Cn1c(=O)oc2ccccc21)c1c(N)n(Cc2ccccc2)c(=O)[nH]c1=O	-2.3	-1.2	-0.5	6878	-6.6
Cc1ccc(S(=O)(=O)N(Cc2ccccc2)c2ccccc2C(=O)Nc2ccccc2C(=O)NCc2ccco2)cc1	-1.1	-1.8	-24.5	2114	-0.8
COCc1nnc(NC(=O)CCSc2ccccc2)s1	?	-3.2	-5.0	20338*	0.0
CC(C)(C)c1ccc(C(=O)C2CCCN(C(=O)C3CCOCC3)C2)cc1 (centres undefined)	-0.9	3.5	72.7*	4781	-5.7
CCOC(=O)c1sc(NC(=O)CSc2nnc(Cc3ccccc3)o2)c(C(=O)OCC)c1C	-1.2	-4.2	-0.3	23789*	-3.2
CCC(C)(C)C1CCC(=NNS(=O)(=O)c2ccc(C)c([N+](=O)[O-])c2)CC1 (centres undefined)	0.0	-2.1	125.1*	2569	-9.1
CC(C)Sc1nnc([C@@H](N)Cc2c[nH]c3ccccc23)o1	?	-4.9	-2.8	18809*	1.8
FC(F)(F)c1cc(C(F)(F)F)c2ccc(N3CCN(c4ncccn4)CC3)nc2n1	-4.2	-6.0	4.0	23511*	-4.4
Oc1c(C=C2N=c3ccccc3=N2)sc(=S)n1C1CCCCC1	69.8*	33.0*	7.1	2417	21.7
CC1Cc2ccccc2N1C(=O)Cc1cccs1 (centres undefined)	-6.7	-2.8	-6.7	17722*	-8.2
Cc1cc(C2C(C#N)=C(N)SC(N)=C2C#N)c(C)s1	18.4	13.0	-297.9	4324	39.6*
CCc1ccccc1Oc1nc(NC(C)C)nc2ccsc12	-0.2	-8.0	/	4045	-3.5
COc1cccc(NC(=O)Nc2cc(C)ccc2OC)c1	0.4	-0.6	-10.3	2413	-1.5
O=C(CC1SC2=NCCN2C1=O)Nc1ccccc1 (centres undefined)	-0.3	-1.4	2.8	5735	0.7
Cc1ccc(C)c(NC(=S)NNC(=O)c2ccc(Br)o2)c1	-4.8	-0.1	1.3	21935*	-5.1
CCCNC(=O)CCC(=O)Nc1ncc(-c2ccc(C)cc2)n1C	?	1.7	5.3	22139*	-4.3
Cc1nn(-c2ccccc2)c2c1C(c1ccc3c(c1)OCO3)SCC(=O)N2 (centres undefined)	0.3	-2.2	6.7	12596	-6.0
Cc1ccc(CNC(=O)C2CCCN(c3nc4ccccc4o3)C2)cc1 (centres undefined)	-1.3	-4.8	4.0	4531	-8.0
